The panel holds about 83,000 compounds, 20% with a hit somewhere; the sample as a whole holds those more often.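 Results are percent growth after 48 hours of single-concentration exposure. 100 means growth as in untreated cells, lower positive values show inhibition; negative values down to -100 show cell death.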 A number with no mark means an inactive call. Activity calls are given as the source filed them. Rule for the calls: active = growth percent below 10; inactive = the rest.
Assays:
Assay in all cases: NCI-60 one-dose screen, 48 h (100 = growth as untreated, 0 = no growth, -100 = all killed)
SR leukemia = conditions: 10 µM unless noted
RPMI-8226 leukemia = conditions: 10 µM unless noted
OVCAR-8 ovarian = conditions: 10 µM unless noted
OVCAR-5 ovarian = conditions: 10 µM unless noted
OVCAR-4 ovarian = conditions: 10 µM
SK-OV-3 ovarian = conditions: 10 µM unless noted
IGROV1 ovarian = conditions: 10 µM unless noted
NCI/ADR-RES ovarian = conditions: 10 µM unless noted
T-47D breast = conditions: 10 µM unless noted
BT-549 breast = conditions: 10 µM unless noted
MDA-MB-435 melanoma = conditions: 10 µM unless noted
SW-620 colon = conditions: 10 µM unless noted
MCF7 breast = conditions: 10 µM unless noted
HCT-116 colon = conditions: 10 µM unless noted
HCC-2998 colon = conditions: 10 µM unless noted
KM12 colon = conditions: 10 µM unless noted
HS 578T breast = conditions: 10 µM unless noted
OVCAR-3 ovarian = conditions: 10 µM unless noted

Row | Compound | growth (SR leukemia) | growth (RPMI-8226 leukemia) | growth (OVCAR-8 ovarian) | growth (OVCAR-5 ovarian) | growth (OVCAR-4 ovarian) | growth (SK-OV-3 ovarian) [%] | growth (IGROV1 ovarian) [%] | growth (NCI/ADR-RES ovarian) [%] | growth (T-47D breast) | growth (BT-549 breast) | growth (MDA-MB-435 melanoma) | growth (SW-620 colon) | growth (MCF7 breast) | growth (HCT-116 colon) | growth (HCC-2998 colon) | growth (KM12 colon) | growth (HS 578T breast) | growth (OVCAR-3 ovarian)
1 | COc1ccc(CC(C#N)c2ccc(Cl)cc2)cc1 (stereo unspecified) | 36.3% | 85% | 99% | 82.9% | 103% | 89.3 | 68.8 | 42.5 | 98.2% | 74.9% | 0.297% (active) | 49% | 75% | 72.4% | 61.6% | 32.6% |  | 
2 | O=c1[nH]cnc2c1ccn2C1OC(CO)C(O)C1O (stereo unspecified) | 58.1% | 58% | 31.4% | 76.6% | 24.5% | 39.3 | 48.7 | 31.1 | 54.1% | 75.8% |  |  | 24.9% | 54.9% | 69.3% | 75.1% | 74.6% | 
3 | CCCCCCNC(=O)Nc1ncnc2c1ncn2-c1ccccc1 | 99.5% | 91.4% | 91.3% | 88.9% | 85.3% | 87.5 | 88.1 | 91.1 | 66.6% |  | 102% | 95.9% | 89.4% | 90.2% | 118% | 108% | 97.6% | 
4 | COc1ccc(OC)c([N+](=O)[O-])c1C(=O)CNC(C)=O | 118% | 93.4% | 99.5% | 99.9% | 103% | 105 | 106 | 94.9 | 103% | 84.5% | 103% | 106% | 92.7% | 106% | 101% | 106% | -2.16% (active) | 
5 | Cc1cc(-c2ccc(N=Nc3c(S(=O)(=O)O)cc4cc(S(=O)(=O)O)cc(N)c4c3O)c(C)c2)ccc1N=Nc1cc(S(=O)(=O)O)c2ccccc2c1O | 106% | 98.5% | 96.6% | 86.8% | 105% | 93.4 | 95.8 | 97.2 | 99.6% | 107% | 104% | 109% | 92.2% | 96.4% | 104% | 102% | 90.7% | 
6 | CCCCCCCCCCCCNC(=S)N/N=C/c1ccccc1O | 44% | 55.4% | 77.9% | 99.1% | 65.2% | 102 | 65.1 | 77.1 | 42.2% | 108% | 80.5% | 91.8% | 51% | 62.2% | 78.2% | 68.8% | 91.7% | 
7 | CCOc1ccccc1/C=N\Nc1ccc(S(=O)(=O)c2ccc(N/N=C/c3ccccc3OCC)cc2)cc1 | 94.8% | 81.3% | 93.1% | 95% | 96.6% | 87.6 | 76 | 92.8 | 75.6% | 83.4% | 99.3% | 97.9% | 79.1% | 87.5% | 107% | 91.5% | -24.9% (active) | 
8 | CC1=C/C(=C(\c2cc(C)c(O)c(C(=O)O)c2)c2c(Cl)cccc2Cl)C=C(C(=O)O)C1=O | 102% | 102% | 100% | 106% | 108% | 93.3 | 101 | 99.9 | 98.3% | 99.3% | 108% | 110% | 92.7% | 105% | 110% | 103% | 99.2% | 
9 | Cc1cc2c(C(C)C)c(O)c(O)c(C=NCc3ccoc3)c2c(O)c1-c1c(C)cc2c(C(C)C)c(O)c(O)c(C=NCc3ccco3)c2c1O | 13.9% | 33.5% | 30.2% | 68.9% | 31.2% | 54.4 | 46.5 | 44.4 | 33.5% |  | 67.1% | 24.6% | 22.4% | 20.7% | 35.5% | 19.4% | 45% | 
10 | COc1ccc(OC)c(NC=O)c1 | 83.3% | 127% | 104% | 108% | 103% | 110 |  | 109 | 101% | 109% | 104% | 105% | 96.4% | 101% | 103% | 109% | 106% | 117%
11 | O=C(C[n+]1ccn(CC(OCc2ccc(Cl)cc2Cl)c2ccc(Cl)cc2Cl)c1)c1ccc(F)cc1 (stereo unspecified) | -52.9% (active) | -46.3% (active) | -90.5% (active) | -93.4% (active) | -96.2% (active) | 26.3 |  | 103 | -71.6% (active) | -94.9% (active) | -92.5% (active) | -89.9% (active) | -84% (active) | -97.1% (active) | -94.6% (active) | -89.1% (active) | -57.1% (active) | -93% (active)
12 | CNc1cc(C(=O)O)nc(NC)n1 | 107% | 103% | 101% | 92.1% | 97.6% | 109 | 99.1 | 99.4 | 102% | 88.7% | 95.6% | 98.1% | 99.4% | 104% | 94.7% | 102% | 94.7% | 
13 | CC(C)OC(=O)Nc1cc(F)ccc1F | 96.1% | 103% | 100% | 93.8% | 106% | 101 | 93.7 | 102 | 94.8% | 111% | 99.4% | 99.8% | 97.1% | 105% | 98.3% | 103% | 110% | 
14 | CN(C)CCCNc1nc(-c2cccc(C(Cl)(Cl)Cl)c2)nc(C(Cl)(Cl)Cl)n1 | 77.8% | 99.5% | 101% | 106% | 107% | 111 | 94.4 |  | 109% | 77.8% | 105% | 98.8% | 93.5% | 92.9% | 107% | 111% |  | 
15 | O=S(=O)(c1ccc(N/N=C\c2ccccc2Cl)cc1)c1ccc(N/N=C/c2ccccc2Cl)cc1 | 88.5% | -16.1% (active) | 86.5% | 82.6% | 84.1% | 98 | 73.8 | 84.5 | 76.3% | 78.6% | 86.9% | 87.6% | 68% | 80.8% | 103% | 69.9% | 83% | 
16 | O=C(Nc1cccc(C2=NCCN2)c1)c1cccc(C(=O)Nc2cccc(C3=NCCN3)c2)c1 | 92.3% | 94.3% | 101% | 95.7% | 94.7% | 104 | 99.1 |  | 96.7% | 110% | 98.8% | 98.2% | 88.4% | 99.7% | 107% | 101% | 98.4% | 
17 | O=C(N/N=C1\c2ccccc2-c2cccc(C(=O)O)c21)c1ccc(O)cc1 | 110% | 94.2% | 97.4% | 102% | 101% | 101 | 97.6 | 99.8 | 104% | 83.7% | 99.1% | 84.3% |  | 99.4% | 98.9% | 105% | 82% | 
18 | Cc1cc(C)c(O)c(CNCCCNCc2cc(C)cc(C)c2O)c1 | -30.5% (active) | 28.5% | 82.2% | 74.6% | 88.3% | 89.3 | 62 | 72.5 | 67.3% |  | 2.52% (active) |  | 38.2% | 51.6% | -51.4% (active) | 61.3% | 11.2% | 
19 | Nc1nc(N)c2c(n1)NC(c1ccc(F)cc1)C1CCc3ccccc3C1=N2 (stereo unspecified) | 9.32% (active) | 42.3% | 70.4% | 110% | 36% | 63.9 | 83.6 | 43.7 | 49.7% |  | 54.4% | 67.3% | 26.9% | 31.9% | 71.2% | 50.1% | 84.1% | 

— PubChem BioAssay (NCI)
